Hit rate of the full screen: of about 360,000 compounds, about 1,300 (0.36%) were called active. This is one part of a sample in which actives are shown more often than they occur. Rule as the data show it: active = inhibition above about 34% (passing the limit was not always enough); inactive = the rest.
Each compound was assayed against C-X-C chemokine receptor type 6 (Homo sapiens) (UniProt O00574) (assay: CXCR6 receptor inhibitors, primary screen, cell-based, beta-arrestin, luminescence, CHO-K1 PathHunter, 1536-well (AID 602244;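 also: antagonist mode with CXCL16 agonist at 10 nM final; 0% = 10 nM CXCL16 with DMSO and 100% = unstimulated wells without agonist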)). Conditions: at 20 µM, active compounds read high.
Sequence of C-X-C chemokine receptor type 6 (Homo sapiens) (O00574 whole entry, looked up): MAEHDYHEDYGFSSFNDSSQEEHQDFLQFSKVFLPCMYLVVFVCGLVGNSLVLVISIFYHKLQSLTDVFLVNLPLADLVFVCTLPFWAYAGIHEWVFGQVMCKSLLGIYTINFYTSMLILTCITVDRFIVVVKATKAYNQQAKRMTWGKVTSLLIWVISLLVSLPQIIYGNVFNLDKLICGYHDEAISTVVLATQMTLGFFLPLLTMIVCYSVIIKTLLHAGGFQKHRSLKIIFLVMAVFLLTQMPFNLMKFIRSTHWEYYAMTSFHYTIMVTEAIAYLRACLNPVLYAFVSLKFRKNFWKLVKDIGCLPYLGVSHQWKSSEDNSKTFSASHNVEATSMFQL

inhibition, active:
O=C(NC1=CC(=O)c2ccccc2C1=O)c1ccccc1 71.6%
CC1=C/C(=N\OS(=O)(=O)c2ccccc2)C=CC1=O 62%
Oc1ccc2ccccc2c1N=Nc1nccs1 65.1%
Cc1cc(C(=O)NCCCc2ccccc2)no1 48.5%
Cc1cccc(-n2c(O)c(C=Nc3ccccc3N)c(=O)[nH]c2=O)c1 108%

inhibition, inactive:
COc1ccc(C2/C=C\CN(S(=O)(=O)c3cccs3)CC(=O)N2Cc2ccc(F)cc2)cc1 (configuration not stated) 10.5%
CC(C)Cc1cc(C(=O)NCCc2ccccc2)no1 1.7%
Cc1ccc(S(=O)(=O)CCC(=O)OCC(=O)N(C)Cc2ccccc2)cc1 0.4%
O=C(/C=C/Sc1ncn[nH]1)c1ccc(Cl)cc1 17.1%
COCCCNC(=S)NNC(=O)C(O)(c1ccccc1)c1ccccc1 14.6%
CCOc1ccc(CN2CCC(n3nccc3NC(=O)C3CC3)CC2)cc1CO 3.8%
COC(=O)C1=C(C(=O)OC)[C@@H]2N(C)c3ccccc3[C@@]23C[C@@H](C(=O)OC)N(C(C)=O)C3=N1 0.7%
O=C(Nc1ccc(S(=O)(=O)N2CCOCC2)cc1)C1CCN(S(=O)(=O)c2ccc(Cl)cc2)CC1 0.6%
CC(NC(=S)NNS(=O)(=O)c1ccc(C(C)(C)C)cc1)c1ccccc1 (configuration not stated) -0.6%
CCN(CC)CCn1c(/N=C/c2cc(Br)ccc2O)nc2ccccc21 0.9%
CC[C@@H]1Cc2cc(O)ccc2C2=C1c1ccc(O)cc1C[C@H]2CC -3.2%
CCOC(=O)N1CCC(N2Cc3cccc(C(=O)Nc4ccc(S(=O)(=O)N(CC)CC)cc4)c3C2=O)CC1 -2.9%
COc1ccc(CCNC(=O)CSc2nc(-c3ccc(OC)c(OC)c3)ccc2C#N)cc1 7.6%
Cc1noc(C)c1C(=O)N(CC(=O)NC1CCCC1)Cc1ccccc1F -0.5%
COCCC(=O)N1CCC(Oc2ccc(C(=O)NCc3ccon3)cc2)CC1 6.3%
Cn1cccc1C(=O)NC(=O)COC(=O)Cc1coc2ccc3ccccc3c12 -1.2%
COc1ccc(S(=O)(=O)N(C)CC(=O)N2CCCC2)cc1Cl -1.8%
Cc1ccc(NC(=O)CN(C)C(=O)COC(=O)c2nccnc2N)cc1 -1.8%
CCCC(=O)Nc1ncnc2c1ncn2[C@@H]1O[C@@H]2OP(=O)(O)OC[C@H]2[C@H]1OC(=O)CCC -1%
COC(=O)CN1C(=O)[C@H]2[C@@H](/C=C/c3ccccc3)N3C(=O)CN(Cc4ccccc4)C(=O)[C@@]3(Cc3ccccc3)[C@H]2C1=O -9.8%
C/C(=N\NC(=S)NCc1ccccc1)C1CCCCC1 21.2%
Cc1cc(F)ccc1NC(=S)NCCc1ccccc1 -0.7%
CCc1ccccc1N(CC(=O)N1CCN(c2ccccc2F)CC1)S(C)(=O)=O 1.2%
NC(=O)C1(Nc2ccc([N+](=O)[O-])cc2)CCCC1 1.8%
C[C@H]1CN([C@@H](C)CO)C(=O)c2cc(C3=CCCCC3)cnc2O[C@@H]1CN(C)C(=O)Cc1ccccc1 -0.7%
C=CCC1(C#N)C(=S)NC(C)=C(C(=O)OCC)C1c1ccccc1 (configuration not stated) -3.2%
Cc1cccc(NC(=O)C2CCN(S(=O)(=O)c3cccc4cccnc34)CC2)c1 9.3%
O=C(CNc1ccccc1N1CCCC1=O)Nc1cc(Cl)ccc1-n1cncn1 -1%
COC(=O)c1ccc(S(=O)(=O)N2CCC(c3nc4ccccc4o3)CC2)cc1 1.2%
CCCCc1nc2ccccc2c(NC(=O)CN2CCN(C)CC2)c1CCC 2.4%
O=C(C1CC(=O)N(C2CCCC2)C1)N1CCN(c2cccc(C(F)(F)F)c2)CC1 (configuration not stated) -1.4%
COc1cc(NC(=O)Nc2ccc(C)cc2)cc([N+](=O)[O-])c1 2.8%
